Measured values: PubChem BioAssay AID504332 (National Center for Advancing Translational Sciences (NCATS), 2011)
Screen size: about 350,000 compounds; about 31,000 (8.9%) were called active. Roughly 15% stayed inconclusive and do not appear here. Calls come from the whole dose curve; as a rule, active = well fitted inhibition curve with a large enough effect; inconclusive = small, poorly fitted or top-dose-only effect; inactive = no such curve, though single readings can be large or run the other way. The sample as a whole holds a higher share of actives than the screen did.

Each compound was assayed against Histone-lysine N-methyltransferase EHMT2 (Homo sapiens) (UniProt Q96KQ7) (assay: qHTS Assay for Inhibitors of Histone Lysine Methyltransferase G9a). Conditions: G9a H3K9 monomethylation, AlphaScreen, 2 h; series mostly up to 59 µM; activity, negative = inhibition: at the top concentration.
Description: Methylated lysines, on the N-terminal tails of histone proteins serve as epigenetic markers to recruit factors that can then modify local chromatin structure to lead to functional consequences. G9a and other members of the SUV39 family of the SET domain-containing superfamily of histone lysine methyltransferases (HMT) have been identified to specifically methylate Lys9 of histone H3 (H3K9). G9a catalyzes the mono- and di-methylation of H3K9 in mammalian euchromatic regions, where the resulting H3K9me2 is indicative of transcriptional repression. […] The inhibition of G9a will result in transcriptional activation and work synergistically with DNA methyltransferase and histone deacetylase inhibitors, to kill cancer cells. This qHTS assay for identification of G9a inhibitors is a chemiluminescence based AlphaScreen (PerkinElmer). Methylation of biotinylated-histone peptide is measured through specific antibody-based detection, in conjunction with streptavidin-coated donor and anti-IgG antibody-coated acceptor beads. The method is particularly well suited for detection of inhibitors acting by the desired histone peptide competitive mechanism and is applicable to testing other HMTs. Although AlphaScreen has significant advantages with its utility in a variety of epigenetic target assays, the primary screening data provided in this deposition should be used with caution due to the prevalence of screening artifacts. An AlphaScreen counterscreen is highly recommended to be run against any putative actives to eliminate non specific artifacts. Alternatively, one can use other AlphaScreen assays in PubChem to filter out promiscuous hits. Quinn et al. A chemiluminescence-based method for identification of histone lysine methyltransferase inhibitors. Mol Biosyst 6(5): 782-8. 2010. PMID: 20567762 [2] Baell,Holloway. New substructure filters for removal of pan assay interference compounds (PAINS) from screening libraries and for their exclusion in bioassays. J Med Chem. 53(7):2719-40. 2010. PMID: 20131845 NIH Molecular Libraries Probe Production Network [MLPCN] NIH Chemical Genomics Center [NCGC] Structural Genomics Consortium (SGC) NIH Grant: 5U54 MH084681-02
To each well of a 1,536w plate, 2ul of HMT enzyme (final 20nM) were added, using a nanoliter dispenser. The G9a- and GLP-inhibitor BIX-01294 (CID: 25150857) are used as an intraplate control, with a 16-point titration in duplicate. A Kalypsys pin-tool transferred 23nl of library compound solution in DMSO to each well. Following a 15 min incubation of enzyme with compounds at room temperature, 1ul mixture of b-H3K9 peptide substrate (final 500nM) and SAM cofactor (final 20uM) were added. Reactions were allowed to proceed at room temperature for 2 hours. Methylated b-H3K9 peptide product was detected with 0.5 ug/mL rabbit polyclonal anti-monomethyl histone H3K9 antibody (Abcam Inc., Cambridge, MA) and 20 ug/mL each streptavidin-coated donor and anti-rabbit IgG acceptor AlphaScreen beads. Antibody and beads were added in a 1ul dispense, for a final volume of 4ul, and plates were incubated, protected from the light, for 10 min at room temperature. Microplates were then read on an EnVision multilabel plate reader using the 1,536 plate HTS AlphaScreen aperture (excitation time 80 ms, measurement time 240 ms).
% is set by controls: 0 for no effect and ±100 for the full control effect; potency is the fitted concentration of half-maximal effect.
Note: nearly all actives have a fitted effect of over 75% in size.

Sequence of Histone-lysine N-methyltransferase EHMT2 (Homo sapiens) (Q96KQ7 913-1193 limits assumed): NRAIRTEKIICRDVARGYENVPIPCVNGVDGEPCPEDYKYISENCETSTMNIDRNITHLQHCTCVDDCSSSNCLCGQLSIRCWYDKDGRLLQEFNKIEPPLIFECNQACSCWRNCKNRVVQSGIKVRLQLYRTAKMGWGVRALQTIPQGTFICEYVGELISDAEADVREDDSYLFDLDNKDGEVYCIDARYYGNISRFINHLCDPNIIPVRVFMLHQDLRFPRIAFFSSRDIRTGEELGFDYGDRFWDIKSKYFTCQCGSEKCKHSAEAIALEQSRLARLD

activity, negative = inhibition, inactive:
CN(C)S(=O)(=O)c1ccc(C(=O)N(Cc2cccnc2)c2nc3c(F)cc(F)cc3s2)cc1 -4.21%
CCOc1ccc(N/C=C/C(=O)c2cc(OC)c(OC)c(OC)c2)cc1 -10.6% [at 0.501 µM]
OC(c1ccc(Cl)cc1)C(CN1CCOCC1)c1ccccc1 (configuration not stated) -30.5% [at 2.33 µM]
COc1cccc(NC(=O)C(=O)NCC(c2ccc3c(c2)OCO3)N2CCN(C)CC2)c1 (configuration not stated) 6.98%
CCOc1ccc(-c2nnc3ccc(SC)nn23)cc1 12.5% [at 102 µM]
COc1cccc(C(=O)N2CCC(n3nccc3NC(=O)C3CCOC3)CC2)c1 (configuration not stated) -5.15% [at 0.501 µM]
O=S(=O)(NCCS(=O)(=O)N1CCN(c2ccccc2)CC1)c1ccc(Cl)cc1 -10.1%
COC(=O)CN1C(=O)[C@H]2[C@@H](/C=C/c3ccccc3)N3C(=O)CN(Cc4ccccc4)C(=O)[C@@]3(Cc3ccccc3)[C@H]2C1=O 22.8% [at 102 µM]
Cc1ccccc1Cn1nc(C)c(NC(=O)c2cc(-c3ccc(F)cc3)on2)c1C 6.83%
COc1ccc2oc(C(=O)N(CC(C)C)C3CCS(=O)(=O)C3)c(C)c2c1 (configuration not stated) 7.64% [at 0.501 µM]
CCCNC(=O)CCc1c(C)nc2c(c(C)nn2-c2ccccc2)c1C 38.4% [at 102 µM]
CCOc1ccc(N(CC)C(=O)c2cc3c(=O)oc4ccccc4c3s2)cc1 10.3%
O=C(CSc1n[nH]c(-c2cccs2)n1)N1CCCCC1 -2.34% [at 2.33 µM]
O=C1C=C(c2cccc(Br)c2)C[C@@H](c2ccc(F)cc2)C1 -5.82% [at 0.501 µM]
COCCNCCOCCOc1cccc(OC)c1 -4.05% [at 102 µM]
CCCn1c2ccccc2c2cnn(CC(=O)N(CC)c3cc(C)ccc3C)c(=O)c21 -24%
COc1ccc(Cl)cc1C(=O)NCC#N -0.132% [at 12.7 µM]
CC1=C(C(=O)Nc2ccccc2)C(c2ccc(C)cc2)n2nc(SCc3ccccc3C)nc2N1 (configuration not stated) 9.21%
COc1cccc(NC(=O)c2ccccc2N(Cc2ccccc2)S(C)(=O)=O)c1 19.2% [at 0.501 µM]
Cc1ccc(C(=O)Nc2cccc3ncccc23)cc1[N+](=O)[O-] 35.3% [at 12.7 µM]
Cc1ccc(C)c(-n2ccnc2SCC(N)=O)c1 23.6% [at 12.7 µM]
Cc1nnc(C)n1-c1ccc(C(=O)Nc2cccc(Br)c2)cc1 -0.406%
COc1cc(OC)cc(C(=O)OCC(=O)Nc2ccc(F)cc2F)c1 -3.36% [at 102 µM]
CCOc1ccc(C(=O)c2cn(Cc3ccc(F)cc3)c3ccc(F)cc3c2=O)cc1 -38.3%
Cc1cc(C)c2oc(-c3cccc(NC(=O)c4cccc(F)c4)c3C)nc2c1 -3.15%
O=C(Nc1cccc(C(=O)NC2CC2)c1)c1ccc(F)c(S(=O)(=O)N2CCOCC2)c1 11.8% [at 0.501 µM]
CC1=C(C(=O)OCc2ccc(C)cc2)C(c2c(Cl)cccc2Cl)CC(=O)N1 (configuration not stated) 7.19%
COc1ccc2c(CC(=O)OCC(=O)NC(N)=O)coc2c1 -0.798% [at 102 µM]
CCOC(=O)c1ccc(NC(=O)C2CC(=O)N(c3ccc(C(C)C)cc3)C2)cc1 (configuration not stated) -25.6%
Cc1ccc(NC(=O)CCN2C(=O)c3ccccc3C2=O)cc1C 4.98% [at 102 µM]
CCOC(=O)c1c(C)[nH]c(C)c1S(=O)(=O)NCC(=O)NCc1cccc(C)c1 7.2%
O=C(Nc1cccc(-c2cccc(Cl)c2)c1)C1CCN(C2CCC2)CC1 -4.3% [at 0.0925 µM]
COC(=O)c1cc(NC(=O)c2cnc(SC)nc2-c2ccccc2)cc(C(=O)OC)c1 -6.31%
CC1CCN(C2=NC(=O)/C(=C/c3ccc(O)cc3)S2)CC1 0.648% [at 102 µM]
COc1ccccc1CCC(=O)NNC(=O)c1ccncc1 7.45% [at 102 µM]
O=C(O)c1cccc(S(=O)(=O)N2CC=C(c3ccccc3)CC2)c1 23% [at 12.7 µM]
CCc1cccc(NC(=O)COC(=O)C2CCN(c3ccc(C(F)(F)F)cn3)CC2)c1 10.8% [at 0.501 µM]
COc1cccc(NC(=O)CN(C)C(=O)c2ccccc2CCc2ccccc2)c1 3.17% [at 12.7 µM]
Cc1n[nH]c(=O)n1-c1ccc(Oc2ccccc2)cc1 106%

Potency, active:
CC1CCCN(CCOCCOc2ccccc2-c2ccccc2)C1 (configuration not stated) 10 µM
CN(C)C(CNC(=O)c1cccc(S(=O)(=O)Nc2ccc(Br)cc2)c1)c1ccco1 (configuration not stated) 50.1 µM
CCN(CC)C(=O)c1sc2nc(-c3ccccc3)ccc2c1N 17.8 µM
CC(NC(=O)C(=O)Nc1nccs1)c1ccccc1 (configuration not stated) 50.1 µM
CCN1CCN(CCNC(=O)c2ccc(/C=C3/Sc4ccccc4N(Cc4cccc(C)c4)C3=O)cc2)CC1 44.7 µM
COc1ccc(Nc2nc(-c3ccccc3)cs2)cc1 12.6 µM
Cc1ccc(NNC(=O)C2CCC2)cc1C 11.2 µM
O=c1oc2ccccc2cc1-c1cn(-c2ccccc2)c(=S)[nH]1 1.41 µM
